High-throughput results (PubChem)
Compounds with a hit are over-represented: about 1.2% of the library has one in this group of screens.
zVAD death inh = L929 zVAD cell death inhibition; 220,000 compounds, 0.38% hits; L929 zVAD necroptosis rescue, ATP luminescence, 24 h; with zVAD 60 µM; viability rescue, % at 10 µM;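 active = activation, scaled between plate controls, above about 75%, limit read from the data; inactive = activation under that limit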;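 note: 0% = zVAD with DMSO and 100% = DMSO alone without zVAD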
eIF4E-4G inh = inhibitors of eIF4E and eIF4G interaction in translation initiation; inhibition, % at 21.7 µM; AID 782; P63073+Q04637; 220,000 compounds, 0.37% hits; TR-FRET eIF4E-eIF4GI(517-606) binding, 2 h;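 active = inhibition above about 30%, limit read from the data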;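 note: 0% = full FRET control wells and 100% = background wells lacking eIF4GI fragment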
EBV gp42 block = blocks Epstein-Barr virus glycoprotein 42 binding. Q1HVG2. Fluorescence polarization binding assay, mP read-out. AID 1085. inhibition, % (tested at 21.74 µM). 220,000 compounds, 0.42% hits; in the data active = inhibition above about 50%
Target sequence (Q1HVG2 whole entry, looked up): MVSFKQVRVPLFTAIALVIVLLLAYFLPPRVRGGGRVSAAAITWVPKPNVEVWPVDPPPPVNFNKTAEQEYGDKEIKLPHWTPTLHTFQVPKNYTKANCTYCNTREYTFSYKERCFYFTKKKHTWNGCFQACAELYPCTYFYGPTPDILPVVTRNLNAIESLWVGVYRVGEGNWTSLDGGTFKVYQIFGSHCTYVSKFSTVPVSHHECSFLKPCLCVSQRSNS
TNF necrop inh = blocks TNF-alpha induced death of Jurkat FADD-/- cells. Jurkat FADD-/- TNF necroptosis rescue, ATP luminescence, 24 h; 0 = TNF only, 100 = no-TNF cells. activation (protection from cell death), % at 10 µM. 220,000 compounds, 0.068% hits. AID 463075;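 active = activation, meaning protection from cell death, of at least 50% relative to plate controls; inactive = activation below 50%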;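 note: necroptosis triggered by 40 ng/mL TNF-alpha added together with compound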
Active calls of the source: *; nt = not tested or not shown; [ ] = remark or other dose.

SMILES	zVAD death inh	eIF4E-4G inh	EBV gp42 block	TNF necrop inh
O=C1CCNc2c(Cl)cccc21	0	-2	13	-1
CN1CCN(C2=Nc3c(Cl)cc(Cl)c4cccc2c34)CC1	-1	5	63*	2
CC1CN(Cc2ccccc2)c2nc3c(c(=O)[nH]c(=O)n3C)n2C1 (stereo unspecified)	0	83*	-6	-4
Cc1ccccc1/C=N/Nc1nc2ccccc2[nH]1	38	0	-7	8
O=C(NCCc1ccccc1)c1ccccc1F	0	-1	-7	-1
COc1ccc(S(=O)(=O)N(C)c2ccc(C(=O)N3CCCCC3)cc2)cc1OC	0	-1	-13	-4
CC(=O)c1ccc2c(c1)C1C=CCC1C(c1ccc(S(=O)(=O)N3CCOCC3)cc1)N2 (stereo unspecified)	0	-1	6	1
OCCCc1nc2n(n1)C(c1cccs1)C=C(c1ccccc1)N2 (stereo unspecified)	2	6	142*	-4
CC1(C)Cc2c(sc(NC(=O)C3CC(Cl)=CCC3C(=O)O)c2C#N)CO1 (stereo unspecified)	1	-4	-9	-1
Cc1ccc[n+](CC(=O)Nc2nc3ccccc3s2)c1	0	3	-16	0
CC(C)N1CCN(Cc2ccc(Sc3nncn3C)o2)CC1CCO (stereo unspecified)	0	94*	0	1
CCN(CC)c1ccc(N=Cc2c(C)[nH]c3ccccc23)cc1	2	32*[fluorescence artefact?]	8	-3
COc1ccc(N2CSC3=C(C#N)C(c4cccs4)CC(=O)N3C2)cc1 (stereo unspecified)	0	47*[fluorescence artefact?]	-27	-2
CN(Cc1ccccc1)C(=O)COC(=O)/C=C/c1ccco1	1	48*	19	1
Cc1ccnc(NS(=O)(=O)c2ccc3c(c2)CCO3)c1	0	88*	-8	2
Cc1ccccc1C(=O)N1CCC(C(=O)N2CCN(S(=O)(=O)c3ccccc3F)CC2)CC1	-1	0	-30	0
O=C(N/N=C/c1cc(Cl)cc([N+](=O)[O-])c1O)NC12CC3CC(CC(C3)C1)C2	1	16	52*	-2
COc1ccccc1OCC#CCNC1CCCCC1C (stereo unspecified)	1	5	-9	2
CCC1CCC(c2nnc(-c3ccc([N+](=O)[O-])cc3)o2)CC1 (stereo unspecified)	-1	6	-17	2
COc1ccccc1-c1nc(-c2ccc(Br)cc2)no1	0	0	-22	3
COC(=O)c1ccccc1NC(=O)COC(=O)c1ccco1	0	0	18	-2
CCn1nnnc1SCC(=O)Nc1cccc(NC(C)=O)c1	0	37*[fluorescence artefact?]	-22	0
Cc1ccc(-c2noc(CSc3nnnn3C3CCCCC3)n2)cc1	2	-1	2	0
CC(C)c1ccc[n+](-c2nc([O-])sc2C=O)c1	1	0	-7	5
CCOc1ccc2[nH]c(=O)c(CN(CC3COCCO3)C(=O)C3CC3)cc2c1 (stereo unspecified)	2	1	51*	0
SMILES	zVAD death inh	eIF4E-4G inh	EBV gp42 block	TNF necrop inh
Cc1ccc(C)c(S(=O)(=O)Nc2cc(SCC(=O)O)c(O)c3ccccc23)c1	6	34*[fluorescence artefact?]	-6	-9
CCN(CC)c1ccc2c(c1)oc(=O)c1c(Cl)cc(=O)oc12	0	6	54*	-15
COC(=O)C1C(O)=C(C(C)=Nc2cccc3ccccc23)C(=O)CC1(C)C (stereo unspecified)	0	5	4	-12
O=C1NC(c2ccc3c(c2)OCO3)Oc2ccccc21 (stereo unspecified)	0	37*[fluorescence artefact?]	-2	-4
CSc1nc(-c2ccc(Cl)cc2)nn1S(=O)(=O)c1ccccc1	2	2	-2	0
COc1cc(OC)c(C2C(C#N)=C(C)NC(C)=C2C#N)c(C(=O)O)c1	1	-5	-12	0
Cc1cc(/C=C2\SC(=S)N(Cc3ccco3)C2=O)c(C)n1-c1ccccc1	3	-2	55*	3
CC(C)COc1ccc(C(=O)NC(CC(C)C)C(=O)O)cc1 (stereo unspecified)	0	2	144*	0
CC1Oc2ccccc2C=C1/C=C1/SC(N2CCOCC2)=NC1=O (stereo unspecified)	0	-2	-5	-5
O=C(Nc1cccc(-c2csc(Nc3cccc(C(F)(F)F)c3)n2)c1)c1ccccc1	7	-3	-14	5
COc1ccc(-n2nc(N)c(C(N)=O)n2)cc1	-1	4	-4	0
Cc1cc(/C=C2\SC(=S)N(C)C2=O)c(C)n1-c1cccc(O)c1	18	0	25	-4
O=C(CSc1nnc(-c2ccco2)o1)c1ccc([N+](=O)[O-])cc1	1	93*	-29	0
Cc1ccc([N+](=O)[O-])cc1-c1ccc(/C=C(\C#N)c2[nH]nc(N)c2C#N)o1	0	0	60*	0
Cc1cc(-c2ccc(N3CCOCC3)cc2)nc2ccccc12	1	1	56*	0
CC(=C\C(=O)O)/C(=C\c1cccc2ccccc12)C(=O)O	0	2	-2	1
